Laboratory results as given in the supplement of paper PMC11732987, “Enantioselective OTUD7B fragment discovery through chemoproteomics screening and high-throughput optimisation” (Communications Chemistry, 2025).
A number with no mark means an inactive call.

How the values were obtained:
Experiment in all cases: log2 ratio of Biotin-Ahx-Ub-VS probe labelling (fragment/DMSO); higher = less target engagement (more negative = stronger competition), active = hit call of the paper (q ≤ 0.05, log2 ratio ≤ -1)
Details in all cases: compound concentration: 200 uM; treatment time: 3 h
UniProt O00507 = biological target: UniProt O00507
Summary of the method: (§1)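 Labelled DUBs were enriched with NeutrAvidin, digested with LysC and trypsin, and run by diaPASEF LC-MS/MS. The labelling used Biotin-Ahx-Ub-VS at 0.5 µM final for 1 h on HEK293T lysate (495 µg per sample) previously treated in triplicate with fragment at 200 µM or vehicle for 3 h. Values are average log2 fragment/vehicle ratios by unpaired t-test on global-median-normalised Spectronaut quantities of proteins with ≥2 unique peptides.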

UniProt P51784 = biological target: UniProt P51784
Summary of the method: as §1

UniProt Q5T2D3 = biological target: T1, UniProt Q5T2D3
T1 sequence (whole entry): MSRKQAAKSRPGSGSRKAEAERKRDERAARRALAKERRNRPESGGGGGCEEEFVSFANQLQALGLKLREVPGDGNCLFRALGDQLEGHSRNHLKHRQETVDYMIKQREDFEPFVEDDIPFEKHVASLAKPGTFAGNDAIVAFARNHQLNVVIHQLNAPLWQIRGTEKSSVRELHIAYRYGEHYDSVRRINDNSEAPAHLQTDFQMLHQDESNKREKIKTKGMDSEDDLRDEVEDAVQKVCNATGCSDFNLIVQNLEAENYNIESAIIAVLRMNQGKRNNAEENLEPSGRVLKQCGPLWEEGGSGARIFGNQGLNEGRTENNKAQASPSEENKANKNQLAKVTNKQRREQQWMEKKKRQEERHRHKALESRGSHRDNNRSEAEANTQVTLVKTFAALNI
Summary of the method: as §1

UniProt Q8TE49 = biological target: T2, UniProt Q8TE49
T2 sequence (whole entry): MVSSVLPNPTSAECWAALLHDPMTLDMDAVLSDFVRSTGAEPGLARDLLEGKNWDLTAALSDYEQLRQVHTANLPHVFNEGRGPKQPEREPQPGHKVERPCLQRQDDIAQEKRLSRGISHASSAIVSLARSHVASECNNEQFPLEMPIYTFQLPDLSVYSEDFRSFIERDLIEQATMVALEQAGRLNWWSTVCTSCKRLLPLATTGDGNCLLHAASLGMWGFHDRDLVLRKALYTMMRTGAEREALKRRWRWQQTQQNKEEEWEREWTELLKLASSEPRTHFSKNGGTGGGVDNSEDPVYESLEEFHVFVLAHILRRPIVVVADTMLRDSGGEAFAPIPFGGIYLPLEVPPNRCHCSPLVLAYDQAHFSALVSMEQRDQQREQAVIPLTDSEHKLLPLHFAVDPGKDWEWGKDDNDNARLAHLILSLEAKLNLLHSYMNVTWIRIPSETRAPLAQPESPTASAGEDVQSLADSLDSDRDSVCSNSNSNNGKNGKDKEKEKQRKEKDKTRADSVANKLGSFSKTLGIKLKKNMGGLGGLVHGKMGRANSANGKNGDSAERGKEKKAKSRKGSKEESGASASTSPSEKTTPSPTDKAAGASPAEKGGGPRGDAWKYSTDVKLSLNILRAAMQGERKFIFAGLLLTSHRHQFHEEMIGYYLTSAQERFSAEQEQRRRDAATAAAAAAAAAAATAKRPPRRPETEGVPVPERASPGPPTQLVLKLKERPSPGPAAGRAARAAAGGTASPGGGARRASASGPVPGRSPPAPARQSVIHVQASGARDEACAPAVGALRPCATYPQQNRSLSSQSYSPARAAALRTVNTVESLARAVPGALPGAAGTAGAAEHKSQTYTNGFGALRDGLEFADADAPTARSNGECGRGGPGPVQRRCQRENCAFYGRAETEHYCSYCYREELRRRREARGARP
Summary of the method: as §1

UniProt Q9P2H5 = biological target: T3, UniProt Q9P2H5
T3 sequence (whole entry): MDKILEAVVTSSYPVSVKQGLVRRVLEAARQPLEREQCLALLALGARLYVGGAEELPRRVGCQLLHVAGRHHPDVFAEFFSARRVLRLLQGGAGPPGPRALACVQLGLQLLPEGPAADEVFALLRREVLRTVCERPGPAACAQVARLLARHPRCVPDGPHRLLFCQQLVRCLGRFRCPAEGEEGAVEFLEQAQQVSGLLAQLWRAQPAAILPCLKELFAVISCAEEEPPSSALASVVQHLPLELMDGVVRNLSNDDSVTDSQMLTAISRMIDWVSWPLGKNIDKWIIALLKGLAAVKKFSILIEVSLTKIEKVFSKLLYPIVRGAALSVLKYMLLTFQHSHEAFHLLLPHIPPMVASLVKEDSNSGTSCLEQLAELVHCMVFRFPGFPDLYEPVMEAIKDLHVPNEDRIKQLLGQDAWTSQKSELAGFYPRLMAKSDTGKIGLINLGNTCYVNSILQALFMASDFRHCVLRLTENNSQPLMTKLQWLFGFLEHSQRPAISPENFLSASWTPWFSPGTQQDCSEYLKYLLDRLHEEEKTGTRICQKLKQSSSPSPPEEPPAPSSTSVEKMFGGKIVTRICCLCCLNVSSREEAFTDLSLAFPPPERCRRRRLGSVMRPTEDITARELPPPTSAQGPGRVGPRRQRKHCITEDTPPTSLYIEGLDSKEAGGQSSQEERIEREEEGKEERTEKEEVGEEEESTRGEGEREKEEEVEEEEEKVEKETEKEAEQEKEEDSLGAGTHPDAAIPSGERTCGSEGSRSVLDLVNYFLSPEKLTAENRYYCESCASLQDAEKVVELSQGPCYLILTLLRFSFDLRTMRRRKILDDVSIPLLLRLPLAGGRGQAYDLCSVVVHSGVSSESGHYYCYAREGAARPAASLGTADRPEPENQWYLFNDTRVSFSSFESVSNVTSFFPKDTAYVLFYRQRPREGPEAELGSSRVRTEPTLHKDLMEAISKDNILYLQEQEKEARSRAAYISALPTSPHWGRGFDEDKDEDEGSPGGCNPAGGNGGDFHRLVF
Summary of the method: as §1

UniProt Q9UGI0 = biological target: T4, UniProt Q9UGI0
T4 sequence (whole entry): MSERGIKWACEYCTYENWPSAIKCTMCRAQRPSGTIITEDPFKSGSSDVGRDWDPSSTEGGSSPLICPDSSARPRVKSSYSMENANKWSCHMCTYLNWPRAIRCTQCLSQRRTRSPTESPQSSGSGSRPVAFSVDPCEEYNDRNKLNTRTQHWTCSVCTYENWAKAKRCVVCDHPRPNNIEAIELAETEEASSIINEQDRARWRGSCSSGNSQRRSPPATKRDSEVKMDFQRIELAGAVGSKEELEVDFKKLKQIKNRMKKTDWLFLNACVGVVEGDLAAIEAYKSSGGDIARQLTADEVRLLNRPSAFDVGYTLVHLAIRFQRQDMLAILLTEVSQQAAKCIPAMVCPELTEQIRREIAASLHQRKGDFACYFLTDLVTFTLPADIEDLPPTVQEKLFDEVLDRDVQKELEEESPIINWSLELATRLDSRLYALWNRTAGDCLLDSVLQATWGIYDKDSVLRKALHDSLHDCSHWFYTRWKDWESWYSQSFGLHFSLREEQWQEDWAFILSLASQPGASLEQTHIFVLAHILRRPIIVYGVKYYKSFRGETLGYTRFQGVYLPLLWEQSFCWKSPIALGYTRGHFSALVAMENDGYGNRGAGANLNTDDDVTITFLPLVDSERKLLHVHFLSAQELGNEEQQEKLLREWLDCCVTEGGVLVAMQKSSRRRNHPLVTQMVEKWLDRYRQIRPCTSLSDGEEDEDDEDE
Summary of the method: as §1

YOD1 = biological target: T5, YOD1 (UniProt Q5VVQ6)
T5 sequence (whole entry): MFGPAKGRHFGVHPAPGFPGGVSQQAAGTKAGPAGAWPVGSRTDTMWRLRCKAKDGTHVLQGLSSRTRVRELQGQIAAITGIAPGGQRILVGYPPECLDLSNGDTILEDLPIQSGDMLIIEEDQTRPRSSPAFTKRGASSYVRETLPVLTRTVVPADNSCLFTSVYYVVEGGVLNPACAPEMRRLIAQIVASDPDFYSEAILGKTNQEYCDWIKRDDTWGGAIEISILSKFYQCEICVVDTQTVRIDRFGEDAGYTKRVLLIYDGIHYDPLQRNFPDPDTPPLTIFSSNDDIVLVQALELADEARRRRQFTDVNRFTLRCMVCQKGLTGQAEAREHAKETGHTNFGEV
Summary of the method: as §1

Chain of UniProt P51784 (P51784 whole entry): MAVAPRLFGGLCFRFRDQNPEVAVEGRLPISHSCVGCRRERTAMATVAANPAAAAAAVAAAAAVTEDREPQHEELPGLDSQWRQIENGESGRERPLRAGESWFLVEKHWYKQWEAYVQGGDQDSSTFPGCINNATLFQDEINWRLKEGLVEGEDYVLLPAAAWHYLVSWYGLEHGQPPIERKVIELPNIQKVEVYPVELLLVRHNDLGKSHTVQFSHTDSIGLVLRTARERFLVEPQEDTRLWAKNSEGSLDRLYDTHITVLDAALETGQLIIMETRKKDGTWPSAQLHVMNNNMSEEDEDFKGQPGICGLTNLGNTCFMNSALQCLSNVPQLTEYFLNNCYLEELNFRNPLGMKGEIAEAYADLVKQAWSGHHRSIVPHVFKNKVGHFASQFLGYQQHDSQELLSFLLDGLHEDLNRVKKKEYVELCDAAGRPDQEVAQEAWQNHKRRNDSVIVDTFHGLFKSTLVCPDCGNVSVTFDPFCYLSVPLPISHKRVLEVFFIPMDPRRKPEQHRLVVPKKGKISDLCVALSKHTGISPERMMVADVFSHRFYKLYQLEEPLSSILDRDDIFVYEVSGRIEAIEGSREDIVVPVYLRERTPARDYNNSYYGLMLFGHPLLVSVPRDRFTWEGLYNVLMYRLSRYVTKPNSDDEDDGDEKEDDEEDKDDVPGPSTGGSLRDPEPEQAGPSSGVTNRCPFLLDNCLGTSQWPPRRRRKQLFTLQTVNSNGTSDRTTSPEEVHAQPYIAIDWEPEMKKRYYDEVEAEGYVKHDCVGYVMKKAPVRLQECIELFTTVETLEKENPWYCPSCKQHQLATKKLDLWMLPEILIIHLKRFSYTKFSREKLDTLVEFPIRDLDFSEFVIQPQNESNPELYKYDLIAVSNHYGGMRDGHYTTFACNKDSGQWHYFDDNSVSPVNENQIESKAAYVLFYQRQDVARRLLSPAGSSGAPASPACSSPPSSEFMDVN
Chain of UniProt O00507 (O00507 whole entry, the tested form may be a part): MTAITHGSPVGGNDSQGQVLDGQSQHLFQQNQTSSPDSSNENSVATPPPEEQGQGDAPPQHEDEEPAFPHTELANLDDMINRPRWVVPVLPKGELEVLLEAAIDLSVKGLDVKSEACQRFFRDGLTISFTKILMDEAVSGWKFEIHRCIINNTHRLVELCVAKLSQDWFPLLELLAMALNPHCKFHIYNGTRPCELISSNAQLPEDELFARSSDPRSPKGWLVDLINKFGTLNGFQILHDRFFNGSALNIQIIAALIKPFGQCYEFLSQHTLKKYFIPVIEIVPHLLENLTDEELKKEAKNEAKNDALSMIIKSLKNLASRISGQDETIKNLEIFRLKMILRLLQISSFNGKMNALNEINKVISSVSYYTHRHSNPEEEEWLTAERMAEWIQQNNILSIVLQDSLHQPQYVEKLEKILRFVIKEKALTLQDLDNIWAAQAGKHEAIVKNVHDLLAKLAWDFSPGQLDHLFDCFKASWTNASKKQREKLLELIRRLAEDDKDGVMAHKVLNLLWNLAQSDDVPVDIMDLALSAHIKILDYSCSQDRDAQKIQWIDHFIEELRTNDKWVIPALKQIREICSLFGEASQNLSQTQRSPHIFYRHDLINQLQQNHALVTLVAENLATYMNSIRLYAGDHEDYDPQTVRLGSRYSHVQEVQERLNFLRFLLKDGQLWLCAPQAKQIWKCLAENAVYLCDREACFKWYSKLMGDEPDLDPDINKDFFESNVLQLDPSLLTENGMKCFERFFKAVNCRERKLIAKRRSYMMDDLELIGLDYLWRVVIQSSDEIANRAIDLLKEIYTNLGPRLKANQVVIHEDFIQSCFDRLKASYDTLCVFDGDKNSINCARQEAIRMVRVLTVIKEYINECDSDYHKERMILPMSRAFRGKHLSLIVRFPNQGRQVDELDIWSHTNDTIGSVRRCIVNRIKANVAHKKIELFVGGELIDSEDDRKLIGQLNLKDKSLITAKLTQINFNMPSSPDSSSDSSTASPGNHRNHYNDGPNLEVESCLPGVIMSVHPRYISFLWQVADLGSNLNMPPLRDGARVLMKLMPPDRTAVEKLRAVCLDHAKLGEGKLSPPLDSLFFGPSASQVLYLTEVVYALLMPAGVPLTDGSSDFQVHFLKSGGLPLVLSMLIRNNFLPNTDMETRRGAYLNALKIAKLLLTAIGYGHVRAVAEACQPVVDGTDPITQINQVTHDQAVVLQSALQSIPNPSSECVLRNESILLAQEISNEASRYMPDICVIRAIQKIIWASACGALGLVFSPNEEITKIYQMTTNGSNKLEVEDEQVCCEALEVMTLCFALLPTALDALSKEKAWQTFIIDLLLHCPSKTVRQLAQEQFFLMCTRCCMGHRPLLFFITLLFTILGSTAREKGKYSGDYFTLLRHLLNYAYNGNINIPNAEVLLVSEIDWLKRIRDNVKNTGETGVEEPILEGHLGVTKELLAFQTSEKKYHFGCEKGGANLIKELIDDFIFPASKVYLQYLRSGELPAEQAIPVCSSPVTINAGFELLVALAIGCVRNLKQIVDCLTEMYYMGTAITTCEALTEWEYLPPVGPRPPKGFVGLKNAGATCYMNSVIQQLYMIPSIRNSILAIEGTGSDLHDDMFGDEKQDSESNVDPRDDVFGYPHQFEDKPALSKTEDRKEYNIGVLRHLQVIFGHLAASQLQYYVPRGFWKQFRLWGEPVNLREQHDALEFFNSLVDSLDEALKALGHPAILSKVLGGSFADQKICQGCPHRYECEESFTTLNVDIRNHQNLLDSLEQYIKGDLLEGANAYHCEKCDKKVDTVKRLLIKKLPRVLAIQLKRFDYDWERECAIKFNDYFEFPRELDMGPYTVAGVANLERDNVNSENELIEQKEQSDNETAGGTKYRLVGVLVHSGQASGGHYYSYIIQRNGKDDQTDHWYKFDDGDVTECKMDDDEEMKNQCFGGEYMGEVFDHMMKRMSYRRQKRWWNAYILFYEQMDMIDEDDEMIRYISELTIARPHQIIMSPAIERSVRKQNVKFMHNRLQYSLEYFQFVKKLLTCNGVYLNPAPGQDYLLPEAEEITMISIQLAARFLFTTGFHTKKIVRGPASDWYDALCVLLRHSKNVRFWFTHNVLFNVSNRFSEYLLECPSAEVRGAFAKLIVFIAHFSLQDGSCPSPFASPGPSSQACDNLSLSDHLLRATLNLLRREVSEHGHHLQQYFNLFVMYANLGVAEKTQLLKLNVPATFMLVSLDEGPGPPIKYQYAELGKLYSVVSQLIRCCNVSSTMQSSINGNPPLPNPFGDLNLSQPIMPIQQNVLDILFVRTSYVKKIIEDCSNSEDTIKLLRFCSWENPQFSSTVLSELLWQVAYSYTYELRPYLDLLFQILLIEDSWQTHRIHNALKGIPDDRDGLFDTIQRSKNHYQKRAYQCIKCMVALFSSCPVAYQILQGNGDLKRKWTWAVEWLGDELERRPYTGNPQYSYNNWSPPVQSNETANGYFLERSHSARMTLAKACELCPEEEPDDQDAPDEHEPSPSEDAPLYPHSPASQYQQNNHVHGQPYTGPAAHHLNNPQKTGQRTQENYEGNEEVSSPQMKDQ

Compound	log2 ratio of Biotin-Ahx-Ub-VS probe labelling (UniProt O00507)	log2 ratio of Biotin-Ahx-Ub-VS probe labelling (UniProt P51784)	log2 ratio of Biotin-Ahx-Ub-VS probe labelling (UniProt Q5T2D3)	log2 ratio of Biotin-Ahx-Ub-VS probe labelling (UniProt Q8TE49)	log2 ratio of Biotin-Ahx-Ub-VS probe labelling (UniProt Q9P2H5)	log2 ratio of Biotin-Ahx-Ub-VS probe labelling (UniProt Q9UGI0)	log2 ratio of Biotin-Ahx-Ub-VS probe labelling (YOD1)
O=C(CCl)Nc1ccc(F)cc1F	-0.387	0.0319	-0.334	-0.55	-0.199	-0.962	-0.107
CC(=O)C1CCCCN1C(=O)CCl (stereo not drawn)	0.17	0.028	-0.0455	-0.492	-0.14	0.121	-0.0382
Cc1ccc(CC(CO)CNC(=O)CCl)cc1 (stereo not drawn)	-0.3	-0.172	-0.293	-0.933	-0.149	-0.929	-0.164
O=C(CCl)N1CCN2C(=O)CCC2C1 (stereo not drawn)	0.162	0.195	-0.286	-0.3	-0.168	-0.382	0.182
O=C(CCl)N1CCc2sccc2C1	-0.0149	-0.207	-0.075	-1.18 (active)	-0.371	-1.9 (active)	-0.00804
O=C(CCl)N1CCOC(c2cccc(F)c2)C1 (stereo not drawn)	0.244	-0.328	-0.182	-1.26 (active)	-0.416	-1.44 (active)	-0.0782
O=C(CCl)Nc1nnc(CC(F)(F)F)o1	-0.0948	-6e-05	-0.844	-0.179	-0.149	-0.304	0.0603
Cc1nnc(C(NC(=O)CCl)c2ccccc2)n1C (stereo not drawn)	1.12	0.68	0.343	0.469	0.372	0.693	0.747
NC(=O)C1CCCCN1C(=O)CCl (stereo not drawn)	0.156	-0.0148	-0.206	-1.95 (active)	-0.204	-0.866	0.154
O=C(CCl)Nc1cc(Cl)ccc1C(=O)O	0.337	0.177	-0.138	-0.2	-0.258	-0.128	0.233
O=C(CCl)N1CCC(c2ccn[nH]2)C1 (stereo not drawn)	-0.147	-0.136	-0.179	-0.464	-0.282	-0.767	0.0756
Cl.O=C(CCl)NCc1ccnc(Oc2ccccc2F)c1	-0.125	0.0358	-0.167	-0.406	-0.188	-0.246	-0.103
CC1Cc2ccccc2N1C(=O)CCl (stereo not drawn)	-0.438	-0.254	-0.151	-0.28	-0.127	-0.604	-0.114
NC(=O)C(Cc1ccccc1)NC(=O)CCl (stereo not drawn)	0.191	-0.0194	-0.105	-0.102	-0.193	-0.398	0.0228
O=C(CCl)Nc1ccccc1C(F)(F)F	-0.463	-0.127	-0.319	-0.411	0.0663	-0.466	-0.621
Cl.O=C(CCl)N1CCC(n2nc3ccccc3n2)CC1	-0.531	-0.268	-0.193	-0.712	-0.415	-0.422	-0.0827
Cl.O=C(CCl)NCc1cc2c(nc1O)CCCC2	-0.0624	0.0791	-0.333	-0.515	-0.244	-0.421	-0.158
O=C(CCl)N1CCC[C@@H]1c1ccon1	-0.592	-0.16	-0.395	-0.398	-0.248	-0.626	-0.749
COc1cc(Cl)c(C)cc1NC(=O)CCl	-0.429	-0.107	-0.258	-0.622	-0.319	-1.23 (active)	-0.11
